Experimental data taken from PubChem BioAssay (NCI).
This is part of a sample that, as a whole, favours compounds with a hit. Of some 83,000 tested, about 20% had one in any assay.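 Cell lines were cultured in 96-well plates, exposed to a single compound concentration, and assessed for percent growth 48 hours later.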 Calls of active or inactive are those of the source. Rule for the calls: active = growth percent below 10; inactive = the rest.

Key:
Test in all cases: NCI-60 one-dose screen, 48 h (100 = growth as untreated, 0 = no growth, -100 = all killed)
Conditions in all cases: 10 µM unless noted
[1] = system: SK-MEL-2 melanoma
[2] = system: SN12C renal
[3] = system: UO-31 renal
[4] = system: TK-10 renal
[5] = system: ACHN renal
[6] = system: CAKI-1 renal
[7] = system: A498 renal
[8] = system: MOLT-4 leukemia
[9] = system: CCRF-CEM leukemia
[10] = system: EKVX NSCLC

Measured: growth

COc1ccc(OC)c2c1CCC1(C2)NC(=O)NC1=O (stereo not drawn)
inactive: [1] 118% | [2] 97.3% | [3] 82.3% | [4] 114% | [5] 103% | [6] 91.3% | [7] 104% | [8] 104%

CC1CC=CCC1C1OCC(C)(C)CO1 (stereo not drawn)
inactive: [1] 124% | [2] 103% | [3] 97.7% | [4] 111% | [5] 106% | [6] 106% | [7] 103% | [8] 102%

COC(=O)[C@H](Cc1cnc[nH]1)NC(=O)[C@@H](NC(=O)Nc1cc(C(F)(F)F)cc(C(F)(F)F)c1)C(C)C
active: [1] -93% [100 µM] | [2] -96.3% [100 µM] | [3] -21.7% [100 µM] | [4] -95% [100 µM] | [5] -58.3% [100 µM] | [7] -87.8% [100 µM] | [8] -45.5% [100 µM]
inactive: [6] 40.9% [100 µM]

CCCCCc1c(C)[nH]c(/C=C2\N=C(c3ccc[nH]3)C=C2Oc2ccccc2)c1C
active: [1] -63.3% [100 µM] | [2] -63.4% [100 µM] | [3] -70.1% [100 µM] | [4] -62% [100 µM] | [5] -61% [100 µM] | [6] -62.8% [100 µM] | [7] -75.3% [100 µM] | [8] -40.2% [100 µM]

O=C1C(=O)/C(=C/c2ccccc2)CCCCCC/C1=C/c1ccccc1
active: [9] 4.29%
inactive: [1] 105% | [2] 79.8% | [3] 30.9% | [4] 115% | [5] 88.5% | [6] 82.1% | [7] 78.6% | [8] 10.2%

COC(=O)[C@H](Cc1cn(C)cn1)NC(=O)[C@H](Cc1ccccc1)NC(=O)Nc1cc(C(F)(F)F)cc(C(F)(F)F)c1
active: [1] -94.9% [100 µM] | [2] -96.1% [100 µM] | [4] -97.9% [100 µM] | [5] -96.3% [100 µM] | [7] -90.6% [100 µM] | [8] -55% [100 µM]

O=c1ccn(C2CC=C(CO)O2)c(=O)[nH]1 (stereo not drawn)
inactive: [10] 105% | [2] 92.1% | [3] 110% | [4] 100% | [5] 109% | [6] 63.1% | [7] 101% | [9] 90.4% | [8] 101%

O=C(/C=C/c1c(-c2ccccc2)[nH]c2ccccc12)S(=O)(=O)c1ccccc1
inactive: [10] 64.3% | [2] 73.6% | [3] 31% | [4] 121% | [5] 71.8% | [6] 200% | [7] 53.8% | [9] 30.2% | [8] 20.4%

Cc1ccc(-c2c3c(N)c4c(nc3nc3c2c(C)nn3-c2ccccc2)CCC4)cc1
inactive: [1] 88.6% | [2] 94.1% | [3] 50.5% | [5] 12% | [6] 99.2% | [8] 60.9%

COC(=O)[C@H](Cc1cn(C)cn1)NC(=O)[C@H](C)NC(=O)Nc1cc(C(F)(F)F)cc(C(F)(F)F)c1
active: [1] -90.1% [100 µM] | [2] -82.4% [100 µM] | [3] -92.7% [100 µM] | [4] -96.4% [100 µM] | [5] -90% [100 µM] | [7] -88.4% [100 µM] | [8] -27.4% [100 µM]
inactive: [6] 73.1% [100 µM]

CCOC(=O)c1sc(NC(=O)COc2cccc(/C=C3\Cc4ccc(Cl)cc4C3=O)c2)nc1C
active: [3] -17.4%
inactive: [10] 107% | [2] 105% | [4] 145% | [5] 110% | [6] 84.6% | [7] 133% | [9] 114% | [8] 105%

FC(F)(F)c1ccc(-c2cnc(-c3nn[nH]n3)nc2NC2CCCCCC2)cc1
inactive: [1] 47.3% [50 µM] | [2] 50.9% [50 µM] | [3] 38.2% [50 µM] | [4] 105% [50 µM] | [5] 68.9% [50 µM] | [6] 36.8% [50 µM] | [7] 61.5% [50 µM] | [8] 25.4% [50 µM]

COc1cccc(/C=N/Nc2nc3ccccc3s2)c1OC
inactive: [10] 95.7% | [2] 102% | [3] 85.1% | [4] 64.8% | [5] 79.7% | [6] 78.8% | [7] 121% | [9] 77% | [8] 74.4%

COC(=O)[C@H](CCCCNC(=O)OCc1ccccc1)NC(=O)[C@@H](NC(=O)Nc1cc(C(F)(F)F)cc(C(F)(F)F)c1)C(C)C
active: [1] -77.3% [100 µM] | [2] -88.3% [100 µM] | [3] -88.6% [100 µM] | [4] -44% [100 µM] | [5] -99.4% [100 µM] | [6] -36.3% [100 µM] | [7] -5.02% [100 µM] | [8] -7.72% [100 µM]

Cc1nn2c(/C=C3/C(=O)Nc4cc(Cl)ccc43)c(-c3ccccc3)nc2s1
inactive: [7] 80.2% | [8] 13.1%
active: [1] 0.603% | [2] -1.6% | [3] -72.3% | [5] -26.5% | [6] -50.4% | [9] -14%

COc1ccc(N2CCN(CC(=O)N3CCN(c4nnc(-c5ccc(Cl)cc5)c(-c5ccc(Cl)cc5)n4)CC3)CC2)cc1
active: [8] -21.2%
inactive: [10] 53.4% | [2] 67.7% | [3] 21.2% | [4] 84.2% | [5] 52.3% | [6] 147% | [7] 38.1% | [9] 20.6%

O=C(Nc1nn2c(-c3cc(C(F)(F)F)cc(C(F)(F)F)c3)nnc2s1)C1CCCC1
active: [3] 8.94% | [4] -30.4% | [5] 8.22% | [6] 7.75% | [7] -21.8% | [8] -10.2%
inactive: [10] 21.7% | [2] 11.6% | [9] 13.8%

O=C(/C=C/c1cccc(O)c1)c1cccc(-n2cc(-c3ccccc3)[nH]c2=O)c1
active: [2] -12.9% | [3] -73.5% | [5] -75.8% | [6] 8.38% | [9] -3.86% | [8] -7.37%
inactive: [10] 66.8% | [4] 12.4% | [7] 90.6%

C1CCC(C(CC2CCCCN2)C2CCCCC2)CC1 (stereo not drawn)
inactive: [1] 64.2% | [2] 20.8% | [3] 11.9% | [4] 21.2% | [7] 51.1%
active: [6] 5.48% | [9] 4.88%

O=C(CC1Sc2ccccc2NC1=O)NNc1cccc(Cl)c1Cl (stereo not drawn)
inactive: [10] 91.3% | [2] 87.5% | [3] 61.8% | [4] 89.9% | [5] 91.4% | [6] 90.4% | [7] 61.5% | [9] 70.8% | [8] 71.6%

O=c1ncc(-c2ccc(C(F)(F)F)cc2)c(NC2CCCCCC2)[nH]1
inactive: [1] 50.9% | [2] 45.9% | [3] 52.3% | [4] 65.1% | [5] 24.4% | [6] 93% | [9] 46.4% | [8] 77.7%

C[C@@H]1C[C@@H]([C@@H](CC2CC(=O)NC(=O)C2)OC(=O)CC(=O)c2ccccc2)C(=O)[C@@H](C)C1
inactive: [10] 11.4% | [7] 16.7% | [9] 15.4%
active: [2] 8.23% | [3] -10.2% | [4] 3.61% | [5] 7.54% | [6] -2.54% | [8] 9.81%

Nc1nc2c(nnn2Cc2ccc(Cl)c(Cl)c2)c(=O)[nH]1
inactive: [1] 90.1% | [2] 89.9% | [3] 69.2% | [4] 103% | [5] 92.4% | [7] 85.5% | [9] 81.2% | [8] 93.8%

Cc1ccc(C2=NNC(c3sc(Cl)nc3Cl)C2)cc1 (stereo not drawn)
inactive: [1] 89.3% | [2] 40.8% | [3] 78.3% | [5] 112% | [6] 96.6% | [7] 97.2% | [9] 18%
active: [8] 8.29%

CCCCCCCCCCOC(C)=O
inactive: [1] 116% | [2] 103% | [4] 116% | [5] 98.8% | [6] 79.8% | [7] 108% | [8] 103%

CCCCCCC(CC#N)(CCC)CCCC (stereo not drawn)
inactive: [1] 123% | [2] 97.8% | [3] 97.6% | [4] 102% | [5] 99% | [7] 100% | [8] 97.5%

FC(F)(F)c1cc(-c2nnc3n2N=C(N2CCCC2)CS3)cc(C(F)(F)F)c1
active: [4] -22.1%
inactive: [10] 80.6% | [2] 69.2% | [3] 48.8% | [5] 47.1% | [6] 87.7% | [7] 10.6% | [9] 86.4% | [8] 90.5%

CC(C)=CCNc1ncnc2c1ncn2C1OC(COP(=O)(O)O)C(O)C1O (stereo not drawn)
active: [7] -7.75% | [8] 6.19%
inactive: [1] 69.4% | [2] 32.4% | [3] 39.6% | [5] 28.2% | [6] 16.3% | [9] 11.4%

O=C1NC(=O)/C(=C\c2ccco2)S1
inactive: [1] 105% | [2] 95.8% | [3] 67.5% | [4] 102% | [5] 100% | [7] 75.8% | [9] 95.9% | [8] 111%

FCc1ncc(-c2ccc(C(F)(F)F)cc2)c(NC2CCCCCC2)n1
inactive: [4] 38% [100 µM]
active: [1] -40.8% [100 µM] | [2] -30.3% [100 µM] | [5] 8.81% [100 µM] | [6] 0.556% [100 µM] | [7] -19.4% [100 µM] | [8] -20.3% [100 µM]
